These results are taken from the OligoGym collection.
Note: reference of the scale not given here.

The first assay has as its target ORC1. Description: pooled miR-30 sensor sort-seq; sequence = guide strand. Particulars: shRNA.
For the sequence TAGAGGTCGCTTCATTCTGGGC, the sensor-assay potency score (higher = more potent) is -1.24.

TCAATCAACACAAACTGTCCAA: the sensor-assay potency score (higher = more potent) came to 0.619. Sequence TTGCACATAGACTTGGTGGGGC displayed a sensor-assay potency score (higher = more potent) of 0.793. In turn, TTTGGTAGTGCAGTTTTCGATC gave a sensor-assay potency score (higher = more potent) of -0.734. TCTCGGTGGAACAACCTTCTGT had a sensor-assay potency score (higher = more potent) of -0.225.

In the case of TTTTCGAAGCTGCAATTCGGGT, the sensor-assay potency score (higher = more potent) was -1.44. Still for that read-out and setting: as for TAAGAGAGTCCAGTCTCTCTGG, the figure is -0.254; as for TCATTTTTCAGATTCGTCGGTA, 0.261; as for TACAGCAGAAACATGCAGCCTC, 0.436. TTTCGATCCAACAAGGGCCTGC yielded a sensor-assay potency score (higher = more potent) of 0.15. Take TTTACTATTACCTAGAAACCGA: the sensor-assay potency score (higher = more potent) is -0.315. On to TAGAGTCTGAAATCTCTGCTGC, for which the sensor-assay potency score (higher = more potent) worked out at 0.498.

For another assay, the target named is ORM2. The description is as above. Particulars: shRNA.
Regarding TGTACATGACATCTGACCTGGG, the sensor-assay potency score (higher = more potent) was found to be 0.548.

Sequence TTATAGAAGCACTGGTTCTGGC had a sensor-assay potency score (higher = more potent) of -0.114. In turn, TTATCCTTTTTCCAGTCGGTGT had a sensor-assay potency score (higher = more potent) of -1.32. Regarding TGGACATTCAGGTAACTGGAGT, the sensor-assay potency score (higher = more potent) is -0.96.

TTCTTCTCATCGTCCAGGTAGG had a sensor-assay potency score (higher = more potent) of -0.591. Still for that read-out and setting: the figure for GTGTACATGACATCTGACCTGG is -0.944. In turn, TACATGACATCTGACCTGGGAA returned a sensor-assay potency score (higher = more potent) of -0.156.

Consider TGGAGTTATAGAAGCACTGGTT, for which the sensor-assay potency score (higher = more potent) is -0.607. Consider TCATCGTCCAGGTAGGAACCAA, for which the sensor-assay potency score (higher = more potent) was -0.639.

In the case of TAAGGAACAGCAGGTGAGCAAC, the sensor-assay potency score (higher = more potent) was -1.17. ATCAAGGTCTTGGTGTCCCTAA gave a sensor-assay potency score (higher = more potent) of -0.929.

TAGAAGCACTGGTTCTGGCGGG yielded a sensor-assay potency score (higher = more potent) of -0.234.

A further assay has as its target OSBP2. Described as above. Particulars: shRNA.
Turning to TTCTCTTCCTCCGAGCTGCAGC, the sensor-assay potency score (higher = more potent) was -0.929. On the same count and under the same terms, as for TTCAGTACTAAATTGAGTGCAT, the figure is 0.314; as for TAGGAGGACACAGAGAAGGCGG, -0.227; as for TTGGAGAACACGTAGTGCGCAG, -0.163. In turn, TCTAGTACATTGTCTGCTGAGC returned a sensor-assay potency score (higher = more potent) of -0.715.

Sequence TTGTGAACAGTTGAGGTGCTCT came in with a sensor-assay potency score (higher = more potent) of -0.621. In the case of ATCTAGTACATTGTCTGCTGAG, the sensor-assay potency score (higher = more potent) was -0.399. Still for that read-out and setting: the figure for TAAGTGGATGGCACCTAGCGGC is -0.606; for TTGATCATAGCATTGGATGTGA it is 0.46; for TTGACTTTGGATGAACCCTTGG it is -0.284. The same measure, in the same setting: as for TACACTGTCTTCTGCTTCCCGT, the figure is -0.671; as for TTGCCCAGCACGAACCAGCGGC, -0.788.

The target of another assay is OSBPL11. The assay is described as above. The note with it: shRNA.
TTCTTTACCACTTTGGTCTTGC showed a sensor-assay potency score (higher = more potent) of 0.433.

Sequence TATACTTCATTAAATAGCCATA displayed a sensor-assay potency score (higher = more potent) of -1.62. The sequence AATAGCTTCAGTATGATGCTGT showed a sensor-assay potency score (higher = more potent) of 0.478. Same read-out and setting: the figure for TATCTGAAGTCTGCTAACCCAG is -1.27.
